Assay [1] addresses Guanine nucleotide-binding protein G(i) subunit alpha-1 (Homo sapiens) (UniProt P63096). Kind of assay: qHTS Assay for Inhibitors of RGS12 GoLoco Motif Activity (Green Fluorophore) (AID 879). Further: potency means the concentration at half of the fitted maximal effect. The procedure, abridged: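 A drop in FITC polarization marked displacement of the FITC-tagged RGS12 GoLoco peptide (10 nM) from Gαi1 (50 nM). Compounds were incubated 10 min at room temperature in Tris pH 7.5 buffer containing 150 mM NaCl, 0.1 mM GDP and 0.05% NP40; unlabeled peptide titration served as control.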

Assay [2] addresses Cytochrome P450 2D6 (Homo sapiens) (UniProt P10635). Kind of assay: qHTS Assay for Inhibitors and Substrates of Cytochrome P450 2D6 (AID 891). Further: potency means the concentration at half of the fitted maximal effect; nearly all actives have a fitted effect of over 60% in size. Summed up: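 Luminescent read-out of luciferin formed by 5 nM human CYP2D6 demethylating 30 uM Luciferin-ME EGE (Km level) over 60 min at room temperature after NADPH regeneration addition. Data normalized to full inhibition by 1.43 uM quinidine.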

Assay [3] is described as follows: qHTS Assay for Identification of Small Molecule Antagonists for Thrombopoietin (TPO) Signaling Pathway (AID 918). Further: potency means the concentration at half of the fitted maximal effect; nearly all actives have a fitted effect of over 60% in size. Conditions: TPO-dependent cell signaling reporter, antagonist mode. Summed up: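 Inhibitors of TPO signaling are sought by stimulating IL-3-starved murine Ba/F3 cells (human TPO receptor, Glycoprotein IIb-driven luciferase) with TPO at its EC50 of 26 pM alongside compound. After 24 hrs at 37 C, reporter luminescence is measured.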
For orientation: qHTS replaces the single test concentration by a dilution series.

The target in assay [4] is Cytochrome P450 3A4 (Homo sapiens) (UniProt P08684). Kind of assay: qHTS Assay for Inhibitors and Substrates of Cytochrome P450 3A4 (AID 884). Further: series mostly up to about 57 µM; on the % scale 0 is the no-effect control and ±100 the full control effect; nearly all actives have a fitted effect of over 50% in size. The procedure, abridged: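 Luminescent readout of luciferin produced by CYP3A4 (20 nM) dealkylation of Luciferin-PPXE, 25 uM (its KM). NADPH-driven reaction ran 60 min at RT after 10 min compound preincubation; data scaled to 57 uM ketoconazole as 100% inhibition.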
Sequence of Cytochrome P450 3A4 (Homo sapiens) (P08684 whole entry, looked up): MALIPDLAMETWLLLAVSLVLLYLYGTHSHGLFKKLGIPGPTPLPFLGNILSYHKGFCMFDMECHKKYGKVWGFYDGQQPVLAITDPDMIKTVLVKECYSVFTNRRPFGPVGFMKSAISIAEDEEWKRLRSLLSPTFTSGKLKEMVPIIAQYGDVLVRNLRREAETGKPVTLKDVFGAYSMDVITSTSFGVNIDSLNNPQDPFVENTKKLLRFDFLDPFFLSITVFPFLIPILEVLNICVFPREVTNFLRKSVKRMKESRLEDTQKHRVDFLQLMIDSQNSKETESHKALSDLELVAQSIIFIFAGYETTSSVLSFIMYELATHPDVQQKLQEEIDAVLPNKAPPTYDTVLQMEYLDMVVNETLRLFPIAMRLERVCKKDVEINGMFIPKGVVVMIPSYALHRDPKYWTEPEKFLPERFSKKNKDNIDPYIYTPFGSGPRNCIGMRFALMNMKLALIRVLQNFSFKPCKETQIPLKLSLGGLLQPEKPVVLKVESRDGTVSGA

Assay [5] can be described thus: Confirmation and Secondary Assay for Modulators of Hemoglobin Beta Chain Splicing at IVS2 654 locus (AID 910).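 Further: HeLa cells stably carrying EGFP split by mutant beta-globin IVS2-654 intron; per-well total GFP intensity by laser scanning cytometry after 2-day treatment; % of control where 0% means no effect.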 Summed up:
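Readout: per-well total peak green fluorescence (488 nm ex, 500–520 nm em) from objects 5–250 µm, reflecting correct splicing of an EGFP-654 reporter. Compounds were applied for 2 days at 37 °C to overnight-plated HeLa EGFP-654 cells; controls were DMSO and 500 nM IVS2-654 PNA.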

Assay [6] is described as follows: qHTS Assay for Identification of Small Molecule Antagonists for NFkB Signaling Pathway (AID 895; active means well fitted inhibition curve with a large enough effect in the signal ratio, with a control signal flat, not every such curve was filed as active; the % refers to the signal ratio; further: potency means the concentration at half of the fitted maximal effect). Summed up: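 Beta-lactamase reporter read-out (460 and 530 nm emission ratio, 405 nm excitation, 2 hrs substrate loading RT) after 5 hr stimulation with 10 pM TNF alpha in compound-treated NFkB-bla ME-180 cells in low-serum medium.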
Assay [7] can be described thus: qHTS Assay for Identification of Small Molecule Agonists for Thrombopoietin (TPO) Signaling Pathway (AID 917). Further: on the % scale 0 is the no-effect control and ±100 the full control effect. Summed up: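 Stimulation at the TPO EC50 (26 pM final) was used to detect activators. Ba/F3 mouse cells bearing human TPO receptor and a luciferase reporter under the Glycoprotein IIb promoter were exposed to compounds for 24 hrs at 37 C.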
The target of assay [8] is Cytochrome P450 2C9 (Homo sapiens) (UniProt P11712). The experiment in a line: qHTS Assay for Inhibitors and Substrates of Cytochrome P450 2C9 (AID 883). Further: nearly all actives have a fitted effect of over 60% in size. Further: potency means the concentration at half of the fitted maximal effect. The procedure, abridged:
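Luminescent read-out of deoxyluciferin hydroxylation, normalized to 57uM sulphaphenazole (AC100). Reaction: 10nM enzyme, 100uM Luciferin-H (equal to KM), 25mM KPO4, 10 min compound preincubation, then 60 min with NADPH regeneration, both at 37C.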

Assay [9] has as its target Cytochrome P450 2C19 (Homo sapiens) (UniProt P33261). Kind of assay: qHTS Assay for Inhibitors and Substrates of Cytochrome P450 2C19 (AID 899). Further: nearly all actives have a fitted effect of over 60% in size. Further: potency means the concentration at half of the fitted maximal effect. Summed up:
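Luminescence readout of luciferin formed from 10uM Luciferin-H EGE (KM level) by 5 nM CYP2C19 in 50mM KPO4. 60 min NADPH-driven reaction at 37C after 10 min compound preincubation; data scaled to 57uM ketoconazole inhibition.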

The nature of assay [10]: qHTS Assay for Identification of Small Molecule Agonists for Hypoxia Response Element Signaling Pathway (AID 914; active means well fitted activation curve with a large enough effect in the signal ratio, with a control signal flat, not every such curve was filed as active; the % refers to the signal ratio; further: % of control where 0% means no effect). Conditions: ME-180 HRE-bla reporter, beta-lactamase ratio, CoCl2, 17 h; active compounds read high. Summed up: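 ME-180 cells carrying an HRE-driven beta-lactamase reporter were treated with compounds in a titration series plus an EC50 level of CoCl2 for 17 h at 37 degrees Celsius; CCF4 readout as the 460nm/530nm ratio gave AC50 values.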

Several values for one entry are separate records, joined by “and”; a condition that tells them apart may be missing. Equal values may be shown once. Unmarked numbers belong to inactive results. Records with an inconclusive call do not appear. Activity calls are given as the source filed them. Unless noted, the call rests on the fitted dose curve; in most records, active means well fitted curve in the direction sought with a large enough effect; inconclusive means small, poorly fitted or top-dose-only effect, or another doubt; inactive means no such curve, though single readings can be large; an effect the other way counts as inactive or inconclusive.

Sequence of Cytochrome P450 2C19 (Homo sapiens) (P33261 whole entry, looked up): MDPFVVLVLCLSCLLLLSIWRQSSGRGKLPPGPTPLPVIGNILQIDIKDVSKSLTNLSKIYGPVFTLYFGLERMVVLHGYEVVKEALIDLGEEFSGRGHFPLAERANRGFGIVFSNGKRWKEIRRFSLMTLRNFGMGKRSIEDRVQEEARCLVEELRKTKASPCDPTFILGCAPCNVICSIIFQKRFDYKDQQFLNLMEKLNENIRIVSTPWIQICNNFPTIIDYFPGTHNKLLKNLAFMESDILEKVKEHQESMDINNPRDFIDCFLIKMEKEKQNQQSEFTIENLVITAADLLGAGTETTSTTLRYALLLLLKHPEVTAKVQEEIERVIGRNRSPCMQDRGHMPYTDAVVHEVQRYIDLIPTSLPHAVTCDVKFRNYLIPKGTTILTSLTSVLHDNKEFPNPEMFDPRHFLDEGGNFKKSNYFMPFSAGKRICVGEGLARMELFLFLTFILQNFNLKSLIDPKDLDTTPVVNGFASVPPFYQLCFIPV
Sequence of Cytochrome P450 2D6 (Homo sapiens) (P10635 whole entry, looked up): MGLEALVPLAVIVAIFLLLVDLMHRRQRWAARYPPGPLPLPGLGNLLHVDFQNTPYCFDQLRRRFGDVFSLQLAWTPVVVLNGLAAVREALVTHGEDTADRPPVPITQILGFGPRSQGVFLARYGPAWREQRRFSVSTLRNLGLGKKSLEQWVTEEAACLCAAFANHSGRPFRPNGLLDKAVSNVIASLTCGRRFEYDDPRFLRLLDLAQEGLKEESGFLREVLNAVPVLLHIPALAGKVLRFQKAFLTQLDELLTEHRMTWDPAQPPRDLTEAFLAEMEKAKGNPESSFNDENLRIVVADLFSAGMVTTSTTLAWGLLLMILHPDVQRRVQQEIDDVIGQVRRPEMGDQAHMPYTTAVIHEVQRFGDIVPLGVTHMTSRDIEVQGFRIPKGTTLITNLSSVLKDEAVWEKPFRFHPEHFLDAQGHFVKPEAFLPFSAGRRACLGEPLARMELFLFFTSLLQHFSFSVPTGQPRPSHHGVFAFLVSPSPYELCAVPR
Sequence of Guanine nucleotide-binding protein G(i) subunit alpha-1 (Homo sapiens) (P63096 whole entry, looked up): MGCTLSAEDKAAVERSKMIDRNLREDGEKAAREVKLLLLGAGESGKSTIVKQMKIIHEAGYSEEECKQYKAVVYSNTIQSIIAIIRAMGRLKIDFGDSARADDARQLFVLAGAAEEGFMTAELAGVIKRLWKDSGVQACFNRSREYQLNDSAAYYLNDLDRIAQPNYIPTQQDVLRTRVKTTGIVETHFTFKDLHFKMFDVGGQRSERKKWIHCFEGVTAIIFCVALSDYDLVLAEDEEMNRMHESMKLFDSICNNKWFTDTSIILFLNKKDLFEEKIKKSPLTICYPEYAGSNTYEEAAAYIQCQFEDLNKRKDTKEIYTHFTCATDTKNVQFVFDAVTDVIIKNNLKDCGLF
Sequence of Cytochrome P450 2C9 (Homo sapiens) (P11712 whole entry, looked up): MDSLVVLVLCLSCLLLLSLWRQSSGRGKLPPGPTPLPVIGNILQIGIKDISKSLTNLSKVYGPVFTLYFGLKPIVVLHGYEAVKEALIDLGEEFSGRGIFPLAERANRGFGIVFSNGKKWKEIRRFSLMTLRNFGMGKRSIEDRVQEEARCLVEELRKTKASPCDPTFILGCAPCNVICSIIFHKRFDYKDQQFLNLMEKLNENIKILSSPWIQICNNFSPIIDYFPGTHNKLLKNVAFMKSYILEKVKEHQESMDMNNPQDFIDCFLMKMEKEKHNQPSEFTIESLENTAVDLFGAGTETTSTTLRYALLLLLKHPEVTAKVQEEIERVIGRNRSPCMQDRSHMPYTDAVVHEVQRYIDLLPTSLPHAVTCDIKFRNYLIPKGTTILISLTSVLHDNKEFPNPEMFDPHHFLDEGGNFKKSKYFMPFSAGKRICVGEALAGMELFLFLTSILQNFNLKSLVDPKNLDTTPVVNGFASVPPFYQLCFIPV

On to `O=C1NCN(c2ccccc2)C12CCN(CCCC(c1ccc(F)cc1)c1ccc(F)cc1)CC2`, for which the Potency entry in [1] is “inactive”. Further, the Potency was 1.58 µM (active) in assay [2] and 12.6 µM (active) in assay [3].

For `CN1CCN(CC(=O)N2c3ccccc3C(=O)Nc3cccnc32)CC1`, the Potency result in [1] was “inactive”. The outcome in assay [4] and in assay [5] was inactive.

For `O=C(O)CN(CCOCCOCCN(CC(=O)O)CC(=O)O)CC(=O)O`, the Potency entry in [1] and in assay [6] was “inactive” in each case. Moreover, the call in assay [7] was inactive.

As to `Brc1c(NC2=NCCN2)ccc2nccnc12`, the Potency entry in assay [1], in assay [8], in assay [6] and in [9] was “inactive” throughout. Further, the call in assay [7] was inactive.

Turning to `CC[N+](C)(C)c1cccc(O)c1`, the Potency result in assay [1] and in [6] was “inactive” each time. The outcome in [4] and in [5] was inactive.

With `Cc1nc2sccn2c(=O)c1CCN1CCC(=C(c2ccc(F)cc2)c2ccc(F)cc2)CC1`, the Potency result in assay [1] is “inactive”. Also, the Potency in assay [2] is 10 µM (active); in [6], 5.01 µM (active). For the same compound, the outcome in assay [7] was inactive.

`C[n+]1cc2c3c(ccc2c2ccc4cc5c(cc4c21)OCO5)OCO3`: the Potency in assay [1] was 12.6 µM (active); in [6], 10 µM (active); in assay [9], 6.31 µM (active); in assay [3], 1 µM (active). The call in [5] was inactive.

For `COc1cc2c(cc1OC)-c1cc(=Nc3c(C)cc(C)cc3C)n(C)c(=O)n1CC2`, the Potency entry in assay [1] was “inactive”. Moreover, the Potency was 1.26 µM (active) in assay [8] and 5.62 µM (active) in assay [6].

With `CN(C)CCCN1c2ccccc2Sc2ccc(C(F)(F)F)cc21`, the Potency entry in [1] is “inactive”. The Potency in [2] was 794 nM (active) and 398 nM (active). Moreover, the outcome in assay [5] was inactive. The activation in assay [10] was 12.9%.

Take `CC(=O)Oc1cc(C(C)C)c(OCCN(C)C)cc1C`: the Potency entry in assay [1] and in assay [6] was “inactive” each time.

Take `c1cnc(N2CCN(Cc3ccc4c(c3)OCO4)CC2)nc1`: in [1], the Potency entry was “inactive”. Also, the Potency was 0.199 µM (active) in [2]; 2 µM (active) and 631 nM (active) in assay [9].

Regarding `CCn1cc(C(=O)O)c(=O)c2cc3c(cc21)OCO3`, the Potency entry in assay [1] was “inactive”. Moreover, the compound was classed as inactive in [4], in assay [5] and in assay [7].

On to `O=C(CCNNC(=O)c1ccncc1)NCc1ccccc1`, for which the Potency entry in assay [1] and in assay [9] was “inactive” each time.

`CN(C)CCOC(=O)COc1ccc(Cl)cc1`: the Potency result in [1] and in assay [9] was “inactive” each time. Besides, the outcome in [5] was inactive.

Consider `CCCN(CCC)CCc1cccc2c1CC(=O)N2`, for which, in assay [1], the Potency result is “inactive”. For the same compound, the call in assay [4], in assay [5] and in [7] was inactive.

As for `FC(F)(F)c1ccccc1-n1ccnc1`, the Potency result in assay [1] was “inactive”. Also, the Potency in [2] was 6.31 µM (active). Moreover, the compound was classed as inactive in assay [5].

Regarding `C[C@]12CCC(=O)C=C1CC[C@@H]1[C@@H]2C(=O)C[C@@]2(C)[C@H]1CC[C@]2(O)C(=O)CO`, the Potency entry in assay [1] and in assay [6] was “inactive” each time.

Consider `C[N+](C)(C)CCOC(N)=O`, for which the Potency result in assay [1] and in [9] was “inactive” throughout. For the same compound, the outcome in assay [4] and in assay [5] was inactive.

The values are drawn from PubChem BioAssay (NCATS).
